Among the data in PubChem BioAssay (NCI) are growth values, retold here.

Each structure is given as a SMILES string. About 83,000 compounds went through this panel and 20% of them were active in at least one assay; those are over-represented in the sample as a whole.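 96-well plates, one dose, 48 hours. Percent growth reported; active if below 10.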 Calls of active or inactive are those of the source.

The assay concerns MDA-MB-468 breast. The assay can be described thus: NCI-60 one-dose screen, 48 h (100 = growth as untreated, 0 = no growth, -100 = all killed). The conditions noted are these: 10 µM unless noted.
`C=C(C)[C@@H]1CC[C@]2(CN)CC[C@]3(C)[C@H](CC[C@@H]4[C@@]5(C)CCC(=O)NC(C)(C)[C@@H]5CC[C@]43C)[C@@H]12`: the growth is 35.5% (inactive).

On to `Oc1[nH]c2ccc(Cl)cc2c1/C=c1/ccc2c(c1)N=C(c1ccc(C(F)(F)F)cc1)N=2`, for which the growth is 52.5% (inactive).

For `O=C(/C=C/c1ccccc1)c1cccs1`, the growth was 80.2% (inactive).

Consider `COC(OC)C1(c2ccccc2)NC(=O)NC1=O` (stereo not given), for which the growth was 113% (inactive).

Turning to `O=c1c2cc(F)ccc2sc2c(Nc3ccncc3)nc3ccccc3c12`, the growth was 27.8% (inactive).

Turning to `c1ccc(-c2cn3nc(-c4c[nH]c5ccccc45)sc3n2)cc1`, the growth is 77.9% (inactive).

As for `O=C1c2cc3c(cc2-c2c1c1ccc(F)cc1c(=O)n2CCCNCCO)OCO3`, the growth was -70.8% (active).

Turning to `COc1ccc(C2=CC(c3ccc(OC)cc3Br)N3C=CSC3=N2)cc1` (stereo not given), the growth was 17.4% (inactive).

Consider `COC(=O)[C@@H](Cc1c[nH]c2ccccc12)NC(=O)CCCCOc1cc(O)c2c(=O)cc(-c3ccccc3)oc2c1`, for which the growth is 71.3% (inactive).

As for `Cc1cc(-c2cc(C)c(N)cc2C)c(C)cc1N`, the growth was 61% (inactive).

As to `Cc1c(Cl)cccc1NS(=O)(=O)c1ccccc1`, the growth was 93.2% (inactive).

With `O=C1C2C3C=CC(O3)C2C(=O)N1Nc1ccccc1` (stereo not given), the growth is 105% (inactive).

For `C=CCn1c(SCC(=O)Nc2ccc(C(=O)/C=C/c3ccc(OC)cc3)cc2)nnc1-c1ccc(OC)c(OC)c1`, the growth was 75% (inactive).

Consider `CCCCn1cnc(-c2cc(-c3ccccc3)cc(C(F)(F)F)c2)n1`, for which the growth is 99% (inactive).

In the case of `COc1ccc2c(c1)C(=O)c1c-2c(OCCN(C)C)nc2cc(OC)ccc12`, the growth is 15.9% (inactive).

With `COC(=O)[C@H](C)NC(=O)c1ccc(NC(=O)c2[nH]c(C)c(Cl)c2Cl)c(OCCN)c1`, the growth was 107% (inactive).

For `CCC(=O)c1ccc(O)c(OC)c1`, the growth is 103% (inactive).

Take `Cc1ccc(S(=O)(=O)N(CC[C@@H]2C[C@H]2c2cc3ccccc3o2)S(=O)(=O)c2ccc(C)cc2)cc1`: the growth was 80% (inactive).

On to `COc1ccc(OC)c(/C=C/c2nnc(Nc3ccccc3)o2)c1`, for which the growth was 103% (inactive).

Regarding `O=C1/C(=C/c2cccc([N+](=O)[O-])c2)COc2ccc(O)c(O)c21`, the growth was -47.8% (active).

Regarding `COc1ccc2c(c1)OC(N)=C(C#N)C2c1ccc(F)c(F)c1` (stereo not given), the growth is -24.4% (active).

With `CCCc1cccc(CCC)c1NC(=O)Nc1cc(Cl)cc(Cl)c1`, the growth was 98.8% (inactive).

Consider `CCc1c(C)c2cc(-n3c(-c4ccc(OC)cc4)csc3=N)c(O)c(C)c2oc1=O`, for which the growth is 17% (inactive).

`CCOC(=O)c1ccc2c(c1)[n+](=O)c(C(=O)c1ccc3ccccc3c1)c(C(F)(F)F)n2[O-]`: the growth was -92.6% (active).

Turning to `CN(CCC(=O)c1ccccc1)CCC(=O)c1ccccc1`, the growth was 73.4% (inactive).

On to `COc1ccc(-c2c3c(N)c4c(nc3nc3c2c(C)nn3-c2ccccc2)CCCC4)cc1`, for which the growth was 70.3% (inactive).

For the compound `O=[N+]([O-])c1ccc(-c2nc(Cl)c3c(n2)CCCC3)o1`, the growth is 54.1% (inactive).

Take `CCOC(=O)c1cc2c(n1Cc1cc(OC)cc(OC)c1)-c1oncc1CC2`: the growth is -14.1% (active).

Consider `Cc1ccc(NC(=O)N[C@@H](Cc2cc(F)cc(F)c2)C(=O)NC2C(=O)N3CCC[C@H]3C(=O)N3CCCC[C@H]3C(=O)N[C@@H](C)C(=O)N3C[C@H](C)C[C@H]3C(=O)O[C@H]2C)c(F)c1` (stereo not given in full), for which the growth is -12.1% (active).

As to `NC(N)=Nc1nc2ccccc2o1`, the growth was 106% (inactive).

`O=C(O)c1cn(C2CC2)c2cc(N3CCN(C(=O)CSc4nc(NS(=O)(=O)c5ccccc5)cc(=O)[nH]4)CC3)c(F)cc2c1=O`: the growth is 98.7% (inactive).

With `O=Cc1c(OCc2cnnn2CC(=O)Nc2ccc(Cl)cc2)ccc2ccccc12`, the growth was 104% (inactive).

`Clc1ccc(/C=N/Nc2nc3ccccc3s2)c(Cl)c1`: the growth is 89.3% (inactive).

On to `O=C1/C(=C/c2ccccc2O)CC/C1=C\c1ccccc1O`, for which the growth was 34.3% (inactive).

In the case of `COC12C=C/C(=C(/C(=O)OCc3cncnc3)C(=O)CCCCCCCCC3(OC)C=C/C(=C(/C(=O)OCc4cncnc4)C(=O)CCCCCCCC1)O3)O2`, the growth was -39.8% (active).

As for `O=C(O)/C(=C/c1ccc(O)cc1)c1ccccc1`, the growth was 96.9% (inactive).

Consider `Clc1ccc2c(NCCCN3CCN(c4nc(-n5ccnc5)nc5ccccc45)CC3)ccnc2c1`, for which the growth is 106% (inactive).

Take `C=CC(=O)N1CCN(c2ccc3cccc(NC(=O)c4cnc(C)cn4)c3n2)CC1`: the growth was 1.58% (active).

For `COc1ccc([C@H]2C(=O)N(c3cc(OC)c(OC)c(OC)c3)[C@@H]2c2ccc(OC)c(O)c2)cc1`, the growth is -2.22% (active).

Regarding `NCCN1CCN(c2nccc(-c3ccc4ccccc4c3)n2)CC1`, the growth is 56.2% (inactive).
